# Compound activity from PubChem.
# Compounds with a hit are over-represented: about 32% of the library has one in this group of screens.
# CYP2C9 activ: human CYP2C9 activators, primary screen, biochemical, luminescence | activation factor at 5 µM | Cytochrome P450 2C9 (Homo sapiens), P11712 | recombinant CYP2C9, luciferin-H conversion; stronger effect = higher value; factor 1 = untreated enzyme, 0 = blocked | 96,000 tested, 1.4% active;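 active = activation factor of 2 or more for CYP2C9 at a 5 µM dose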
# PostGolgi ctrl: growth inhibition of yeast control strain, primary screen, counter-screen for post-Golgi transport modulator project; efflux-deficient yeast background strain, growth absorbance A615, 16 h; inhibition, % at 10 µM; 98,000 tested, 5% active; AID 738, 2007
# PostGolgi yeast: phenotypic screen on post-Golgi transport, primary screen; post-Golgi transport phenotypic cell assay; inhibition, % at 10 µM; 98,000 tested, 0.9% active;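 note: yeast cells grown in 1536-well plates; yeast grown about 18 h at 30C before absorbance read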
# CYP2C19 activ: human CYP2C19 activators, primary screen, biochemical, luminescence | Cytochrome P450 2C19 (Homo sapiens), P33261 | 96,000 tested, under 10 active | recombinant CYP2C19, luciferin-H EGE luminescence; stronger effect = higher value; 0 = fully inhibited enzyme, 1 = untreated enzyme | activation factor at 5 µM | AID 1025, 2008;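 active = activation factor of at least 2 at 5 µM in the primary screen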
# Target sequence (P33261 whole entry, looked up): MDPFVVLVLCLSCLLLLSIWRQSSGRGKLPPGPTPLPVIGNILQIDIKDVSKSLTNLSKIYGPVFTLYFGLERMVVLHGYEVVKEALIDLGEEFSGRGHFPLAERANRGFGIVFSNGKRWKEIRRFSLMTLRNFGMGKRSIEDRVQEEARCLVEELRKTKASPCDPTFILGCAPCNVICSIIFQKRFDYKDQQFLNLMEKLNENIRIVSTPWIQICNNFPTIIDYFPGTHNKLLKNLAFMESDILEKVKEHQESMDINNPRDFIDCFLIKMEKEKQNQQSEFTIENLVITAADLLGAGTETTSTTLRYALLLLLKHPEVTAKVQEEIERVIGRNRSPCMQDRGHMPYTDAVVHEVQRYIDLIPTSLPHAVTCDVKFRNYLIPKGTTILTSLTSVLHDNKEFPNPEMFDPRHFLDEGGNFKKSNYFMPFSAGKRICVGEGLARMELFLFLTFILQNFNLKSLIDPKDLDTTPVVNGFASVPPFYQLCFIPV
# CYP2C9 inhib: blockers of cytochrome P450 2C9 activity – biochemical, luminescence, ADME assay, primary screen; P11712; CYP2C9 Supersomes, luciferin-H conversion; inhibition, % at 5 µM; 96,000 tested, 20% active; AID 777, 2007;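 active = blocking of liver enzyme CYP2C9 beyond about 50% at 5 µM, limit read from the data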
# CYP2C19 inh: blockers of cytochrome P450 2C19 activity – biochemical, luminescence, ADME assay, primary screen; CYP2C19 Supersomes, luciferin-H EGE luminescence, 30 min; inhibition, % at 5 µM; P33261; AID 778, 2007; 96,000 tested, 21% active;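 active = CYP2C19 inhibition above a set limit at 5 µM in the primary screen, cut at about 50% in these data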
# A number is an active result; i = inactive; nt = no result shown. Cut-off read from the data, not from the text of the source, unless noted: active = inhibition above about 30%; inactive = the rest.
SMILES,CYP2C9 activ,PostGolgi ctrl,PostGolgi yeast,CYP2C19 activ,CYP2C9 inhib,CYP2C19 inh
COc1cccc(-n2c(SC)nnc2-c2cnccn2)c1,nt,i,i,nt,nt,nt
Nc1cc(N)nc(SCC(=O)N2CCCCC2)n1,i,i,i,i,51.7,i
CCOC(=O)CCNC(C(=O)OCC)c1ccccc1 (configuration not stated),i,i,i,i,i,i
O=C(NCc1ccccn1)C1CCC(=O)N1C1CCCCC1 (configuration not stated),i,i,i,i,i,i
CCOc1ccccc1N1CC(C(=O)N2CCc3ccccc3C2)CC1=O (configuration not stated),i,i,i,i,i,i
Cc1cc(C)c(S(=O)(=O)N2CCN(c3ccc([N+](=O)[O-])c(NCC4CCCO4)c3)CC2)c(C)c1 (configuration not stated),i,i,i,i,56.1,i
Cc1cc(SCc2ccccc2)nc(=O)[nH]1,i,i,i,i,i,i
Cn1c(SCC(=O)Nc2ccc3c(c2)OCO3)nnc1-c1cnccn1,i,i,i,i,i,i
Cc1sc(NC(=O)C2CC=CCC2C(=O)O)c(C(=O)OC(C)C)c1C (configuration not stated),i,i,i,i,54,i
O=C(c1ccc(Cl)cc1)c1ccc(OCC(O)CN2CCOCC2)cc1 (configuration not stated),i,i,i,i,i,i
CC1(C)Cc2c(C#N)c(NC3CCCCC3)nc(-c3ccco3)c2CO1,i,i,i,i,60,i
Cn1c(=O)n(Cc2ccc(Cl)cc2)c2ccccc21,i,i,i,i,i,76
CCOc1cccc(C(=O)Nc2ccc(N(CC)CC)cc2)c1,i,i,i,i,i,i
CCOc1cc(/C=N/NC(=O)c2ccncc2)ccc1OC(=O)c1ccc([N+](=O)[O-])cc1,i,i,i,i,i,i
CN(C)c1ccc(C(c2nnnn2C(C)(C)C)N2CCN(C(=O)c3ccco3)CC2)cc1 (configuration not stated),i,i,i,i,i,61
CCc1nnc(NCC(=O)N2CCc3ccccc32)s1,i,i,i,i,59.5,i
COc1cc(S(=O)(=O)n2ccc(C)n2)c(OC)cc1Cl,i,34,i,i,i,67
CCOc1ccc(S(=O)(=O)NCc2ccc(F)cc2)c2cccnc12,i,i,i,i,i,50.8
N#Cc1cc2c(nc1SCc1cccnc1)CCCCC2,i,63,44,i,i,80
O=C(CNS(=O)(=O)c1ccc(Br)s1)N1CCN(c2ncccn2)CC1,i,i,i,i,61,i
COc1ccc(C(=O)Nn2c(SCC(=O)c3ccccc3)nc3ccccc3c2=O)cc1,i,i,i,i,i,i
COCCNC(=O)C1CCN(S(=O)(=O)c2ccccc2)CC1,i,i,i,i,i,i
Cc1ccc(NC(=O)C2CC(=O)OC23CCOC(C)(C)C3)cc1 (configuration not stated),i,i,i,i,i,66
C=CCc1ccccc1OCC(O)CN1CCN(c2ccccc2OC)CC1 (configuration not stated),i,i,i,i,i,i
O=C(CSc1nnc(-c2ccncc2)n1Cc1ccco1)Nc1ccccc1Cl,i,i,i,i,89,97
SMILES,CYP2C9 activ,PostGolgi ctrl,PostGolgi yeast,CYP2C19 activ,CYP2C9 inhib,CYP2C19 inh
O=C(c1ccc(F)cc1)N1CCN(Cc2ccccc2Br)CC1,i,i,i,i,69,98
COC(=O)c1ccc(Cn2cnc3ccccc3c2=O)cc1,i,i,i,i,i,66.9
O=C(N/N=C/c1c(Nc2cccc(C(F)(F)F)c2)nc2ccccn2c1=O)c1ccccc1,i,i,i,i,i,i
CCOC(=O)c1ccccc1NC(=O)c1ccccc1N(C)S(C)(=O)=O,i,i,i,i,i,76.2
COc1ccc(N(CN2C(=O)c3ccccc3C2=O)C(=O)C(C)C)cc1,i,i,i,i,i,i
O=C(Nc1ccon1)c1cccc(S(=O)(=O)N2CCCC2)c1,i,i,i,i,i,i
COc1ccc(CCNC(=O)CN2CCN(c3cccc(C(F)(F)F)c3)CC2)cc1,i,i,i,i,75.5,76.4
CC(=O)C1=C(O)C(=O)N(CCc2c[nH]c3ccccc23)C1c1ccco1 (configuration not stated),i,i,i,i,i,i
CC(=O)Nc1ccc(OCC(O)Cn2nc(C)nc2C)cc1 (configuration not stated),i,i,i,i,i,i
CCOC(=O)C1CCN(c2cc(=O)n(Cc3ccc(F)cc3)c(=O)[nH]2)CC1,i,i,i,i,i,i
Cc1nnc(SC(C)C(=O)Nc2ccc(S(=O)(=O)N3CCCCCC3)cc2)s1 (configuration not stated),i,i,i,i,i,i
Clc1ccc(-c2n[nH]c3c2CCC3)cc1Cl,i,69.2,101.0,i,i,i
O=C(NCC(=O)N(c1ccccc1)C(C(=O)NC1CCCCC1)c1ccncc1)c1ccco1 (configuration not stated),i,i,i,i,i,i
CCOC(=O)NC(Nc1sc2c(c1C(N)=O)CCCC2)(C(=O)OCC)C(F)(F)F (configuration not stated),i,i,i,i,i,i
COCCNC(=O)C1=C(N)C(C(=O)Nc2ccc(C)c(S(=O)(=O)N3CCCCC3)c2)SC1=Nc1ccc(C)cc1C (configuration not stated),i,i,i,i,75.4,i
C=CCOc1c2ccc(C(=O)NCc3ccc(C)cc3)cc2nn1C,i,i,i,i,i,i
CC(C)(C)c1ccc(-c2nc(C#N)c(NCc3ccncc3)o2)cc1,i,i,i,i,67,i
COc1ccc(OC)c(/C=N/NC(=O)CC2C(=O)NN=C2C)c1 (configuration not stated),i,i,i,i,i,i
COc1ccc2c(c1)C(=O)N(c1ccccc1)C(=O)C2,i,i,i,i,i,i
O=C1OCC2=C1C(c1ccc(F)cc1)Sc1ccccc1N2 (configuration not stated),i,i,94,i,75,77
Cc1ccccc1NC(=O)CCC(=O)OCCCC(F)(F)C(F)(F)F,i,i,i,i,i,i
CCCCOP(=O)(c1ccc(N(C)C)cc1)C(O)c1ccncc1 (configuration not stated),i,i,i,i,74,80
Cc1ccc(-n2nnnc2SCC(=O)NC(=O)Nc2ccc3c(c2)OCCO3)cc1,i,i,i,i,i,i
OC(COc1ccc2ccccc2c1Cl)CN1CCOCC1 (configuration not stated),i,i,i,i,i,54
Cc1ccc2nc(SCc3nc4c(cnn4-c4ccccc4)c(=O)[nH]3)[nH]c2c1,i,i,i,i,i,i
CCCN=C(C)c1c(-c2ccccc2)[nH]n(-c2nc3ccccc3s2)c1=O,i,32,i,i,i,i
CCc1ccc(N2CCCn3c2nc2c3c(=O)n(CCN3CCOCC3)c(=O)n2C)cc1,i,nt,nt,i,i,i
CCOC(=O)c1oc2ccccc2c1NC(=O)c1ccccc1OC,i,70,i,i,i,i
CC(Sc1ccccn1)C(=O)Nc1ccccc1 (configuration not stated),i,i,i,i,i,81
